Laboratory results taken from PubChem BioAssay AID485346 (Sanford-Burnham Center for Chemical Genomics, 2010).
The campaign covered roughly 330,000 compounds. About 10,000 (3%) were called active. Only a selection was taken, and actives are over-represented in it overall. Values without a mark were called inactive.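 How the source made its calls: active means inhibition of at least 50% at 8 µM in the primary screen; inactive means the rest.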

What follows are compounds tested against Protein Mdm4 (Homo sapiens) + E3 ubiquitin-protein ligase Mdm2 (Homo sapiens) (UniProt O15151+Q00987) (assay: inhibitors of human Mdm2-MdmX association, primary screen, cell-based, luminescence, split luciferase, SaOS-2, uHTS (AID 485346)). Conditions: SaOS-2 split-luciferase Mdm2/MdmX complementation, at 8 µM, stronger effect = higher value.
Protein Mdm4 (Homo sapiens) + E3 ubiquitin-protein ligase Mdm2 (Homo sapiens), sequence (O15151 whole entry, looked up): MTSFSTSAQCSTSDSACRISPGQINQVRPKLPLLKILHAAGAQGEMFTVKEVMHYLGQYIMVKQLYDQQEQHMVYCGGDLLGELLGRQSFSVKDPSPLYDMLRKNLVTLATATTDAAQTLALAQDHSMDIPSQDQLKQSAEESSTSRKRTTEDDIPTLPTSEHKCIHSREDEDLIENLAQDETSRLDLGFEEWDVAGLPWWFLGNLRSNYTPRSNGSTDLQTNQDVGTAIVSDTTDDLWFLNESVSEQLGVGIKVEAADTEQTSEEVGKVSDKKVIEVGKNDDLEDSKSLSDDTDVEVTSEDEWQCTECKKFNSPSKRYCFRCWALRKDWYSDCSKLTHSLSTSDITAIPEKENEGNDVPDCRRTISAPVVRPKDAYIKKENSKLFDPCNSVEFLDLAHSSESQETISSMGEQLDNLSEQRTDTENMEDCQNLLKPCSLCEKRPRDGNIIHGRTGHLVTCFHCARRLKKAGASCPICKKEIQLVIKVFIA
Protein Mdm4 (Homo sapiens) + E3 ubiquitin-protein ligase Mdm2 (Homo sapiens), sequence (Q00987 whole entry, looked up): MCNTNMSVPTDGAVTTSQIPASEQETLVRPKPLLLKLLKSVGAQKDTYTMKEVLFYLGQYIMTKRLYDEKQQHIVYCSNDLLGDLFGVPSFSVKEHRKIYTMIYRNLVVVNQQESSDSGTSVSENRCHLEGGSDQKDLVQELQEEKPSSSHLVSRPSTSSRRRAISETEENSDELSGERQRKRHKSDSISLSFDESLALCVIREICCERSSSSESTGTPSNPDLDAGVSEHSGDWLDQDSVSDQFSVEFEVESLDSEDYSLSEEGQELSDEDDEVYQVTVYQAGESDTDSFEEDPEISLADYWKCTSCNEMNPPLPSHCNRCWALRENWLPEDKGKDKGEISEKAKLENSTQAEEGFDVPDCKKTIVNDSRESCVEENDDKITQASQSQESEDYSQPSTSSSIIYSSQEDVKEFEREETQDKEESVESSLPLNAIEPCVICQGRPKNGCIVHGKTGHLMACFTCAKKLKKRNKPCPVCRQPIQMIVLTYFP

Compound	inhibition
O=C(O)COc1ccccc1/C=C1\C(=O)NC(=O)N(CCC2=CCCCC2)C1=O	2.61%
COc1ccc2[nH]c3c(c2c1)CCN[C@H]3C	9.11%
c1ccc(CCNC2CCCCCC2)cc1	24.6%
CC(C(=O)Nc1ccc(Cl)cc1Cl)N1CC=C(c2ccccc2)CC1 (stereo not given)	-0.882%
CNC(=O)O/N=C(\N)Cc1csc2ccccc12	78.8% (active)
Cc1ccc(C)c(NC2=NCCCS2)c1	11.6%
CC(=O)N1CN2CN(C(C)=O)CC(C(=O)c3ccc(Br)cc3)(C2)C1	26.2%
NCCc1ccc(S(=O)(=O)F)cc1	5.92%
Cc1ccc(Cn2nnnc2CN2CCC(n3nnc4ccccc43)CC2)cc1	26.2%
COc1ccc(C2N3CC(C)(C)CN23)cc1 (stereo not given)	4.71%
O=c1c2ccccc2nc(/C=C/c2ccco2)n1-c1ccccc1O	-1.65%
CN1CCN(/N=C/c2c[nH]c3ccccc23)CC1	-22.1%
O=C(NC(c1ccc(Cl)cc1)P(=O)(Oc1ccccc1)Oc1ccccc1)OCc1ccccc1 (stereo not given)	18.9%
CCCCn1c(=O)c(C(=O)Nc2ccccc2Cl)c(O)c2ccccc21	37.6%
COC(=O)[C@@H]1C(OC(=O)c2ccccc2)CC2CCC1N2C (stereo not given in full)	5.75%
CNCC(O)c1cc(F)c(OCc2ccccc2)c(OCc2ccccc2)c1F (stereo not given)	86.6% (active)
CCCCC(=O)N/N=C/c1c(O)n(-c2ccccc2)c(=O)[nH]c1=O	10.7%
COc1cccc(N2C(=O)NC(=O)/C(=C\c3ccc([N+](=O)[O-])s3)C2=O)c1	7.01%
COC(=O)C1=C(c2cccc(OCc3ccccc3)c2)C[C@@H]2CC[C@H]1N2C(=O)NNCc1ccccc1	29.6%
CC12CN3CC(C)(CN(C1)C3c1cccs1)C2 (stereo not given)	-26.1%
COC1=CC=C2[C@H]3Cc4ccc(OC)c5c4[C@@]2(CCN3C)C1O5 (stereo not given in full)	11%
CC1(C)Cc2c(C#N)c(N3CCNCC3)nc(-c3ccco3)c2CS1	62% (active)
CN(C)C(=O)Oc1cc(=O)n2c3c(cccc13)CCC2	19.2%

Compound	inhibition
CC(Cc1ccccc1)NCCC(c1ccccc1)c1ccccc1 (stereo not given)	63% (active)
O=C1C2(Cl)C3(Cl)C4(Cl)C(Cl)(Cl)C5(Cl)C3(Cl)C1(Cl)C5(Cl)C24Cl (stereo not given)	99.3% (active)
Cc1ccc(-c2cc(C(=O)N3CCC4(CC3)OCCO4)no2)cc1	-32.3%
CC[C@H]1CC2CN3CCc4c([nH]c5ccccc45)C(C(=O)OC)(C2)C13 (stereo not given in full)	33.7%
CC(Cc1ccccc1)NC=O (stereo not given)	12.4%
c1cc2c(cc1C1OCC3C(c4ccc5c(c4)OCO5)OCC13)OCO2 (stereo not given)	1.17%
O=C(c1cc2nc(-c3ccccc3)cc(-c3ccccc3)n2n1)N1CCC2(CC1)OCCO2	55.7% (active)
CN1CCC(N(C)Cc2cccnc2)CC1	-0.974%
CNC(=O)O/N=C(\N)Cc1csc2ccc(Cl)cc12	97.6% (active)
OC1/C(=C/c2ccc(C(F)(F)F)cc2)N2CCC1CC2 (stereo not given)	17.5%
CC[N+]1(C)CCCC(OC(=O)C(O)(c2ccccc2)c2ccccc2)C1 (stereo not given)	12.9%
COC(=O)C1=C(c2ccc(F)cc2OCc2ccccc2)C[C@@H]2CC[C@H]1N2C(=O)NCc1ccc(OC)c(OC)c1	14.8%
CC(=NCc1ccc2c(c1)OCO2)c1c(O)[nH]c(=O)[nH]c1=O	-16%
CCOP(=O)(OCC)C(O)c1ccc(OC)cc1OC (stereo not given)	19.2%
C[C@]12CC[C@H](O)C[C@H]1CC[C@@H]1C2CC[C@]2(C)[C@@H](C3=CC(=O)OC3)[C@@H](O)C[C@]12O (stereo not given in full)	45.4%
O=C(c1cc(-c2ccncc2)nc2ccccc12)N1CCC2(CC1)OCCO2	-28.6%
COC(=O)C1=C(c2ccc(F)cc2OCc2ccccc2)C[C@@H]2CC[C@H]1N2C(=O)NCc1ccc(Cl)cc1	55.7% (active)
CCCCC(=O)N/N=C/c1c(O)n(CCC2=CCCCC2)c(=O)[nH]c1=O	50.4% (active)
COC(=O)C1=C(c2ccc(-c3ccccc3)c(F)c2)C[C@@H]2CC[C@H]1N2C(=O)NCc1ccc(F)cc1	21.7%
CC(C)n1c(=O)c(C=Nc2ccc(Br)cc2)c(O)n(Cc2ccco2)c1=O	-33.1%
COC(=O)C1=C(c2ccc(F)cc2OCc2ccccc2)C[C@@H]2CC[C@H]1N2C(=O)NCc1ccc2[nH]ccc2c1	52.5% (active)
O=C1NC(=O)N(CCc2ccc(F)cc2)C(=O)/C1=C/C=C/c1ccccc1	99.4% (active)
CC(=O)c1ccc(OC(NC(=O)Cc2ccccc2)C(Cl)(Cl)Cl)cc1 (stereo not given)	6.38%

Compound	inhibition
O=c1c2ccccc2nc(/C=C/c2ccc(F)cc2)n1-c1ccccc1O	60.9% (active)
O=C1NC(=O)C(C/C=C/c2ccccc2)C(=O)N1	-4.93%
CC(=C1C(=O)c2ccccc2C1=O)N1CCN(CCN=Cc2c(O)n(C)c(=O)n(C)c2=O)CC1	-1.58%
CCOc1ccc(-c2cc(C)[n+](CCN(CC)CC)c(-c3ccc(OCC)cc3)c2)cc1	90.7% (active)
O=Cc1cn(Cc2ccc(F)cc2Cl)c2ccccc12	50.9% (active)
O=C1NC(=O)C(CCc2ccccn2)(Cc2cccc(Cl)c2Cl)C(=O)N1c1ccc(Br)cc1 (stereo not given)	17.3%
N#CC1=C(N)Oc2c(c(=O)oc3ccccc23)C1c1ccccc1OC(=O)c1cccs1 (stereo not given)	62.3% (active)
COc1ccccc1N=C1SCCCN1C	-4.32%
CCOc1ccc(C2SCC(=O)Nc3c2c(C)nn3C2CCOC(C)(C)C2)cc1 (stereo not given)	3.37%
O=C(Nc1cccc2ccccc12)N1CCC2(CC1)OCCO2	-30%
CCNc1nc2[nH]c(=O)c3c(c2s1)OC(N)=C(C#N)C3c1cccs1 (stereo not given)	17.9%
O=C(O)c1ccccc1NC(=O)C1C2CCC(O2)C1C(=O)O (stereo not given)	40.4%
CC(C)c1c(CN(C)C(C)Cc2ccccc2)n(C)n(-c2ccccc2)c1=O (stereo not given)	-0.74%
c1ccc2sc(C3CCCNC3)nc2c1 (stereo not given)	-26.6%
CN(C)CCN(CC1CCCN(Cc2ccccc2F)C1)C(=O)Cc1ccc(F)c(F)c1 (stereo not given)	15.4%
CCCCC(=O)N/N=C/c1c(O)n(CC)c(=S)n(CC)c1=O	10.6%
c1ccc(C2NCc3ccccc3-n3cccc32)cc1 (stereo not given)	19.8%
CCOP(=O)(OCC)C(NC(=O)c1ccc(C)cc1)C(Cl)(Cl)Cl (stereo not given)	-8.99%
Cc1cc(N2C(=O)C3CCCN3C2c2ccc(Cl)c(Cl)c2)no1 (stereo not given)	-4.12%
CCCCCn1c(=O)c(C(=O)NCc2ccccn2)c(O)c2ccccc21	13.9%
C/C(=N/O)c1ccc2ccc3ccccc3c2c1	-52.9%
CCCCCn1c(=O)c(C(=O)NCc2ccccc2)c(O)c2ccccc21	62.6% (active)
COC(=O)C1=C(c2ccc(F)cc2OCc2ccccc2)C[C@@H]2CC[C@H]1N2C(=O)NCc1ccc(C(C)(C)C)cc1	48.4%

Compound	inhibition
COC(=O)C1=C(c2ccccc2OCc2ccccc2)C[C@@H]2CC[C@H]1N2C(=O)NCc1ccc(OC)cc1	12.6%
CC(=O)NC(=O)NC(C)Cc1ccccc1 (stereo not given)	15.7%
COc1ccc(CCn2c(O)c(C=NC3CC3)c(=O)[nH]c2=O)cc1OC	24.7%
CNC(=S)N/N=C1\C2CN3CCN(C2)CC1(c1ccccc1)C3	-27.4%
CCOP(=O)(OCC)C(NC(=O)c1ccc(OC)cc1)C(Cl)(Cl)Cl (stereo not given)	16.4%
CC(=O)N(C1=NCCCS1)c1ccccc1F	14.4%
Cc1cccc(-n2c(O)c(C=NC34CN5CN(CN(C5)C3)C4)c(=O)[nH]c2=O)c1	-8.36%
Cc1cccc2c(CCN)c[nH]c12	13.4%
Cn1c(C(=O)N2CCC(C(=O)N3CCC4(CC3)OCCO4)CC2)cc2sccc21	-1.94%
Cc1cc(=O)oc2c(C)c(OCC(=O)N3CCN(Cc4ccc5c(c4)OCO5)CC3)ccc12	1.14%
O=c1[nH]c(=O)n(-c2ccccc2)c(O)c1C=NC12CN3CN(CN(C3)C1)C2	-21.9%
Cc1nc2ccccc2c(=O)n1-c1ccc(Cl)cc1Cl	-13.3%
O=C1NC(=O)N(Cc2ccco2)C(=O)/C1=C\c1ccc(-c2ccc(F)cc2)o1	-9.82%
CN(C)c1nc(N(C)C)nc(N(C#N)CCCl)n1	28.9%
COc1cc(-n2c(=S)[nH]c3ccc(C)cc3c2=O)c(Cl)cc1Cl	40.1%
COC(=O)N(c1ccc(OC)cc1)P1(=S)OCCC(C)O1 (stereo not given)	7.17%
Cc1cc2ccccn2c1C(C[N+](=O)[O-])c1c(F)cccc1Cl (stereo not given)	97.4% (active)
CCCCCCCCCCCCn1ccc(=N)cc1	97.2% (active)
CCCn1c(C(=O)c2ccccc2OC)nc2ccccc21	10.6%
COc1ccc(CCn2c(O)c(C=NCCCn3ccnc3)c(=O)[nH]c2=O)cc1OC	-17.9%
CCC(=O)c1ccc(OCC(=O)N2CCN(CC(=O)Nc3ccc(C)cc3)CC2)cc1	30%
